Measured values: PubChem BioAssay (NCATS)
Results filed as inconclusive are left out. The source made the active and inactive calls. Unless noted, calls follow the shape of the full dose curve.

Key:
[1] = target: Alpha-galactosidase (Coffea arabica) (UniProt Q42656); assay: Counterscreen for Glucocerebrosidase Inhibitors: qHTS Assay for Coffee Bean alpha-Galactosidase at pH 4.5 (AID 957; active = well fitted curve in the direction sought with a large enough effect; an effect the other way counts as inactive or inconclusive; also: series mostly up to about 77 µM)
Sequence of Alpha-galactosidase (Coffea arabica) (Q42656 whole entry, looked up): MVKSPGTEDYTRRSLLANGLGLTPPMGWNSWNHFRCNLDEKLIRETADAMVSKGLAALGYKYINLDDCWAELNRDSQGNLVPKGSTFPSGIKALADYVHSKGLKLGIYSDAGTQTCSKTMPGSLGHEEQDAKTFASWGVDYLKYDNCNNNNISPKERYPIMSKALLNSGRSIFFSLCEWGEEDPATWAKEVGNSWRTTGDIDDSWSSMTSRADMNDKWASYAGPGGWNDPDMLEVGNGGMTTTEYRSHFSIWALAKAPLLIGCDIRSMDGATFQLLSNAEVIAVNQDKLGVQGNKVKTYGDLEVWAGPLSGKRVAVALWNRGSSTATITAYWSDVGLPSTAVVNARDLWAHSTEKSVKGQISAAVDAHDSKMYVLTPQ
Summary of the method: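 Quantitative HTS of compounds (0.7 nM to 77 uM) against coffee bean alpha-galactosidase at pH 4.5, measuring 4-methylumbelliferone fluorescence released from 80 uM substrate.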

[2] = target: Alpha-galactosidase (Coffea arabica) (UniProt Q42656); assay: Counterscreen for Glucocerebrosidase Inhibitors: qHTS Assay for Coffee Bean alpha-Galactosidase at pH 5.9 (AID 998; active = well fitted curve in the direction sought with a large enough effect; an effect the other way counts as inactive or inconclusive)
Summary of the method: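 In 50 mM citric acid pH 5.9 with 0.005% Tween-20, coffee bean enzyme hydrolyses 80 uM 4-MU alpha-D-galactopyranoside over 20 min at RT. Activity is normalized to controls; AC50 comes from Hill-modelled concentration-response data.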

[3] = Validation screen for inhibitors of Lassa infection (AID 463096)
[4] = Inducers of the Endoplasmic Reticulum Stress Response (ERSR) in human glioma: Validation (AID 504836; active = well fitted curve in the direction sought with a large enough effect; an effect the other way counts as inactive or inconclusive)
Summary of the method: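 Stably transfected U87-MG human glioma cells carrying a GRP78-based luminescent sensor were seeded at 1000 cells/well, pin-dosed with compounds and incubated 16 h. Luciferase reagent was then added, and end-point luminescence was read after 10 min at room temperature.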

[5] = qHTS for Inhibitors of the Functional Ribonucleoprotein Complex (vRNP) of Lassa (LASV) Arenavirus: LASV Primary Screen - GLuc reporter signal (AID 1347082; calls by dose curve; tested in HEK293 reporter line; also: series mostly up to about 57 µM; nearly all actives have a fitted effect of over 60% in size)
[6] = qHTS for Inhibitors of the Functional Ribonucleoprotein Complex (vRNP) of Lassa (LASV) Arenavirus: Viability assay - alamar blue signal for LASV Primary Screen (AID 1347083; calls by dose curve; tested in HEK293 reporter line; also: series mostly up to about 57 µM; nearly all actives have a fitted effect of over 80% in size)
[7] = qHTS for Inhibitors of the Functional Ribonucleoprotein Complex (vRNP) of Lymphocytic Choriomeningitis Arenaviruses (LCMV): Viability assay - alamar blue signal for LCMV Primary Screen (AID 1347085; calls by dose curve; tested in HEK293 reporter line; also: series mostly up to about 57 µM; nearly all actives have a fitted effect of over 80% in size)
[8] = target: Nucleoprotein (Lymphocytic choriomeningitis virus (strain Armstrong)) (UniProt P09992); assay: qHTS for Inhibitors of the Functional Ribonucleoprotein Complex (vRNP) of Lymphocytic Choriomeningitis Arenaviruses (LCMV): LCMV Primary Screen - GLuc reporter signal (AID 1347086); also: series mostly up to about 57 µM; nearly all actives have a fitted effect of over 70% in size
Sequence of Nucleoprotein (Lymphocytic choriomeningitis virus (strain Armstrong)) (P09992 whole entry, looked up): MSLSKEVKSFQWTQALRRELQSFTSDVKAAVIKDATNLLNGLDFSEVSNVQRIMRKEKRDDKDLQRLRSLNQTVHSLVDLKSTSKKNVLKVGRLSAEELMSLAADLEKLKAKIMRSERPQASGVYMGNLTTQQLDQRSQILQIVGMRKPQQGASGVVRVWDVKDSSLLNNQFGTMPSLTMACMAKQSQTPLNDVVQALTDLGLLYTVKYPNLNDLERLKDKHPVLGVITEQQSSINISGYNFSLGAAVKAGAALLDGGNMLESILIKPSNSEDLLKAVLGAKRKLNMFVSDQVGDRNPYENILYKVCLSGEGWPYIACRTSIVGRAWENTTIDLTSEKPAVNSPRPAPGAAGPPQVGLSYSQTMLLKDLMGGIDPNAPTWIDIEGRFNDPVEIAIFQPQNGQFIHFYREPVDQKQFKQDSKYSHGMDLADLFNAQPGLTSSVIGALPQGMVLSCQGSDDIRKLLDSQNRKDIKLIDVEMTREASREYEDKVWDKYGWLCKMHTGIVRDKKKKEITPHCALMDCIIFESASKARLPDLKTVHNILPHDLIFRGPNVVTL

[9] = target: Peroxisome proliferator-activated receptor delta (Homo sapiens) (UniProt Q03181); assay: qHTS assay for small molecule agonists of peroxisome proliferator-activated receptor delta signaling (AID 588534)
Sequence of Peroxisome proliferator-activated receptor delta (Homo sapiens) (Q03181 whole entry, looked up): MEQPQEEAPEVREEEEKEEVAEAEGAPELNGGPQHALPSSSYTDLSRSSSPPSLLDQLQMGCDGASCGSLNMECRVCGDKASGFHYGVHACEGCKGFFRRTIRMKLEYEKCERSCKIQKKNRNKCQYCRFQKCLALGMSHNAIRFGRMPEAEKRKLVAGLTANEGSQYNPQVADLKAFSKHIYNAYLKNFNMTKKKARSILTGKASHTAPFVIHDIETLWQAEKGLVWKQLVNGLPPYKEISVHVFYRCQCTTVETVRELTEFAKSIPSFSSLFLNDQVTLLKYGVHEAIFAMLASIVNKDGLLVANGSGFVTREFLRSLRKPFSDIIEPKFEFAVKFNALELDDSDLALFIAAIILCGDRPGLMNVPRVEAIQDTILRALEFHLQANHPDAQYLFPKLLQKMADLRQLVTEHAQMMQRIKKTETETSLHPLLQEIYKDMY
Summary of the method: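 EC50 and efficacy values derive from Hill fits of a concentration series in a beta-lactamase reporter cell assay. Exposure is 18 hrs at 37 C, with CCF4 fluorescence as the readout.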

[10] = target: M-phase phosphoprotein 8 (Homo sapiens) (UniProt Q99549); assay: qHTS Validation Assay for Inhibitors for MPP8 Chromodomain Interactions with Methylated Histone Tails (AID 488949; active = well fitted curve in the direction sought with a large enough effect; an effect the other way counts as inactive or inconclusive;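 also: AlphaScreen signal from MPP8 chromodomain bound to biotinylated H3K9me3 peptide; top concentration of the series differs between compounds; nearly all actives have a fitted effect of over 55% in size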)
Sequence of M-phase phosphoprotein 8 (Homo sapiens) (Q99549 whole entry, looked up): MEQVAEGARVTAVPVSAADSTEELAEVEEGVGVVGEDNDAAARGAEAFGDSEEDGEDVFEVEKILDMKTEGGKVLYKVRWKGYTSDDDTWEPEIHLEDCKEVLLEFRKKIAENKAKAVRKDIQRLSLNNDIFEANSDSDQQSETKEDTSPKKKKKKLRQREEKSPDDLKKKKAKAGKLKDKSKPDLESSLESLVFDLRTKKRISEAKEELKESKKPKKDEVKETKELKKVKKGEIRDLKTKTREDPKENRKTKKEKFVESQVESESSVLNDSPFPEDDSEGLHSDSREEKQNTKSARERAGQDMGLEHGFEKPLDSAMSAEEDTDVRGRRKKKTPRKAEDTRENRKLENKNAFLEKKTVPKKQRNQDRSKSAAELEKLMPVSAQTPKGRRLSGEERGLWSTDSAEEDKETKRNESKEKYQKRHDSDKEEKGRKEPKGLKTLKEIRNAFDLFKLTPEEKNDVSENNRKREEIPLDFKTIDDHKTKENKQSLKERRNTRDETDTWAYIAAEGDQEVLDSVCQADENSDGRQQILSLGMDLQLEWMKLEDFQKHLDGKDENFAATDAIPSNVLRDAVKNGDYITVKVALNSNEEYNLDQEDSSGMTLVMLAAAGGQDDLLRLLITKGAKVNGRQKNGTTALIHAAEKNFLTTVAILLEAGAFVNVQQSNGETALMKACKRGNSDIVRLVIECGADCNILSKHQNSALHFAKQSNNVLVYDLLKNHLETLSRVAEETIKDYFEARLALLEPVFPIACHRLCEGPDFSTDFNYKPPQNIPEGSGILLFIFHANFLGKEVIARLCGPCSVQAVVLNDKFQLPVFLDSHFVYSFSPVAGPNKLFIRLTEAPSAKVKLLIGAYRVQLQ
Summary of the method: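 AlphaScreen read-out: streptavidin donor and nickel chelate acceptor beads (final 10 ug/mL), 30 min in the dark at RT. Complex of 50 nM MPP8 and 50 nM b-H3(1-18)K9me3 peptide had been exposed to compounds for 30 min beforehand.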

Measured: Potency

Cn1ccnc1
inactive: [1] | [2] | [3] | [4] | [5] | [6] | [7] | [8]

CC(=O)C(C)=O
inactive: [1] | [2] | [3] | [4] | [9] | [5] | [6] | [7] | [8]

CN1CCc2cc(O)c(O)cc2C(c2ccccc2)C1 (stereo not given)
inactive: [3] | [4] | [5] | [6] | [7] | [8]

CC1=C(C(=O)O)N2C(=O)[C@@H](NC(=O)C(N)C3=CCC=CC3)[C@H]2SC1 (stereo not given in full)
inactive: [3] | [4] | [5] | [6] | [7] | [8]

CCCCCCCCCCCCCCCCCC(=O)OC(CC(=O)O)C[N+](C)(C)C (stereo not given)
inactive: [3] | [4] | [5] | [6] | [7] | [8]

C[C@@H](CN1CCC(Cc2ccccc2)CC1)[C@@H](O)c1ccc(O)cc1
inactive: [3] | [4] | [5] | [6] | [7] | [8]

NCCC1CCCC(CCN)N1 (stereo not given)
inactive: [3] | [4] | [5] | [6] | [7] | [8]

NC1CCN(O)C1=O (stereo not given)
inactive: [3] | [4] | [5] | [6] | [7] | [8]

C#CCN1C(C)=C(C(=O)OC)C(c2cccc([N+](=O)[O-])c2)C(C(=O)OCC)=C1C (stereo not given)
inactive: [3] | [4] | [5] | [6] | [7] | [8]

COC(=O)C(C)(N)Cc1ccc(O)cc1 (stereo not given)
inactive: [3] | [4] | [5] | [6] | [7] | [8]

COC(=O)C1=C(C)NC(C)=C([N+](=O)[O-])C1c1ccccc1C(F)(F)F (stereo not given)
inactive: [3] | [4] | [5] | [6] | [7] | [8]

O=C(O)CNC(=O)C(CS)Cc1ccccc1 (stereo not given)
inactive: [3] | [10] | [4] | [5] | [6] | [7] | [8]

Oc1cc(O)c2c(c1)O[C@H](c1ccc(O)c(O)c1)[C@@H](O)C2
inactive: [3] | [4] | [5] | [6] | [7] | [8]

COc1cc(C(O)CO)ccc1O (stereo not given)
inactive: [3] | [4] | [5] | [6] | [7] | [8]

NC1C=CC=C(C(=O)O)C1 (stereo not given)
inactive: [3] | [4] | [5] | [6] | [7] | [8]

CCCCCCCCCCCCCCCCCCOC[C@H](COP(=O)([O-])OCC[N+](C)(C)C)OC
inactive: [3] | [4] | [5] | [6] | [7] | [8]

NCC(O)c1ccc(O)c(O)c1 (stereo not given)
inactive: [3] | [4] | [5] | [6] | [7] | [8]

COc1cc(C(O)C(=O)O)ccc1O (stereo not given)
inactive: [3] | [4] | [5] | [6] | [7] | [8]

S=C(S)OC1CC2CC1C1CCCC21 (stereo not given)
inactive: [3] | [4] | [5] | [6] | [7] | [8]

NCC(O)(CS(=O)(=O)O)c1ccc(Cl)cc1 (stereo not given)
inactive: [3] | [4] | [5] | [6] | [7] | [8]

COC(=O)C(N)Cc1ccc(Cl)cc1 (stereo not given)
inactive: [3] | [4] | [5] | [6] | [7] | [8]

N[C@H]1CONC1=O
inactive: [3] | [4] | [5] | [6] | [7] | [8]

NC(C(=O)N[C@@H]1C(=O)N2C(C(=O)O)=C(Cl)CS[C@H]12)c1ccccc1 (stereo not given in full)
inactive: [3] | [4] | [5] | [6] | [7] | [8]

CC1C(=O)N(C)C(=O)c2nc[nH]c21 (stereo not given)
inactive: [3] | [4] | [5] | [6] | [7] | [8]

CC1CCN(CC[C@H]2CCCN2S(=O)(=O)c2cccc(O)c2)CC1
inactive: [3] | [4] | [5] | [6] | [7] | [8]

OC[C@H]1NC[C@@H](O)[C@@H]1O
inactive: [3] | [4] | [5] | [6] | [7] | [8]

O=C(O)CCC(=O)N1CCCC1C(=O)O (stereo not given)
inactive: [3] | [4] | [5] | [6] | [7] | [8]

CCCCOc1cc(CC2CNC(=O)N2)ccc1OC (stereo not given)
inactive: [3] | [4] | [5] | [6] | [7] | [8]

C=CCN1CCc2c(cc(O)c(O)c2Cl)C(c2ccccc2)C1 (stereo not given)
inactive: [3] | [4] | [5] | [6] | [7] | [8]
